The experiment has as its target Calmodulin-1 (Homo sapiens) (UniProt P0DP23). Description: calcium-bound CALM1 binders on microarrays, profiling panel, artefact control for SMM control-protein annotation, biochemical, small-molecule microarray, Cy5-labelled CALM1, plus calcium (AID 1112).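 Note: score merges spot fluorescence with signal to noise from triplicate slides.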 Conditions: Cy5-CALM1 binding fluorescence, higher = more signal.
For the compound `CCCCCCCCCCC(O)C1C=CC2C(=O)N(C)C(=O)C2N1N1CCCCC1` (centres undefined), the composite z-score is 1.4.
Next, `CCCC[C@@H]1C[C@H]1[C@@H](NC(=O)Cc1ccccc1)c1ccc(Cl)cc1`: 1.53; `CC(C)=CCN(C(=O)C#Cc1ccccc1)[C@H](CO)c1ccccc1`: -0.56; `COc1ccc(NC(=O)O[C@H]2[C@H](OC(=O)Nc3ccc4c(c3)OCO4)[C@H](OC(=O)Nc3ccc4c(c3)OCO4)[C@@H](OC)O[C@@H]2CO)cc1`: -0.958.
On to `CCCC[C@H]1OB(O)C[C@H]2C1=C(C)C[C@H]1C(=O)C=CC(=O)[C@H]12`, for which the composite z-score was -0.741.
Next, `CO[C@H]1O[C@H](CO)[C@@H](OC(=O)Nc2ccccc2)[C@@H]2OC(=O)[C@H](Cc3ccccc3)C/C=C/C[C@@H](Cc3ccccc3)C(=O)O[C@@H]12`: -0.123; `C[C@H]1C2[C@H](Cc3ccccc3)NC(=O)[C@]23C(=O)NCC(=O)N2CCC[C@H]2C(=O)NC/C=C\C/C=C/C3[C@@H]2O[C@]12C` (some centres undefined): -0.698.
Next, `[N-]=[N+]=NCc1ccccc1C[C@]1(C(=O)O)COC(c2ccc(OCCCO)cc2)=N1`: 1.01.
For `CC(C)CNC(=O)[C@@]1(C)c2ccccc2C(=O)N(Cc2cc(F)cc(C(F)(F)F)c2)[C@H]1c1ccc(CO)cc1` the value was 0.0987.
In the case of `CN(C)CCCNC(=O)[C@@H]1c2ccccc2C(=O)N(C2Cc3ccccc3C2)[C@H]1c1ccc(CO)cc1`, the composite z-score was -0.875.
Turning to `CCN(CC)c1ccc(N2CC=CC34O[C@@H]5C=CCOC(=O)[C@@H]5[C@H]3C(=O)N(CCO)[C@@H]4C2=O)cc1` (some centres undefined), the composite z-score stood at 0.266.
For `COc1ccccc1CN1C(=O)c2ccccc2[C@@H](C(=O)NCCCN(C)C)[C@@H]1c1ccc(CO)cc1` the value was -0.298; for `COc1cc(OC)c(C(O)C2C=CC3C(=O)N(c4ccccc4)C(=O)C3N2Nc2ccccc2F)cc1Br` (centres undefined), 0.764; for `CC(=O)c1ccc(C(O)C2C=CC3C(=O)NC(=O)C3N2Nc2ccc(Cl)cc2Cl)cc1` (centres undefined), 0.468.
For `C=CCC(OC(C)=O)[C@@H]1[C@@H](N(Cc2cc3ccccc3o2)C(=O)Cc2ccc(OC)cc2)c2cc(OCCCO)ccc2N1C(=O)Cc1ccc(OC)cc1` (some centres undefined) the value was 0.158; for `COCCCN1C(=O)[C@@]2(Cc3ccccc31)c1ccccc1C(=O)N(Cc1ccccc1OC)[C@H]2c1ccc(CO)cc1`, -0.0984.
In the case of `COc1ccc(C#Cc2ccc3c(c2)[C@]2(C(=O)N3)[C@H](C(=O)Nc3nc4ccccc4s3)[C@H]3C(=O)O[C@H](c4ccccc4)[C@H](c4ccccc4)N3[C@@H]2c2ccc(OCCO)cc2)cc1`, the composite z-score is 0.915.
Next, `CC(C)C[C@H]1NC(=O)[C@@H](C)NC(=O)[C@@]23C(=O)N[C@@H](Cc4ccccc4)C2[C@H](C)[C@@]2(C)O[C@H]2C3/C=C/C/C=C\CNC1=O` (some centres undefined): -1.09; `CC(C)C[C@H]1NC(=O)[C@@]23C(=O)N[C@@H](Cc4ccccc4)C2[C@H](C)[C@@]2(C)O[C@H]2C3/C=C/C/C=C\CNC(=O)[C@@H]2CCCN2C1=O` (some centres undefined): -0.576; `COc1ccc(C(O)C2C=CC3C(=O)N(C)C(=O)C3N2Nc2ccc([N+](=O)[O-])cc2[N+](=O)[O-])cc1OCc1ccccc1` (centres undefined): -0.0482.
On to `[N-]=[N+]=Nc1ccccc1[C@@H]1OC(c2ccc(OCCCO)cc2)=N[C@]1(Cc1ccccc1)C(N)=O`, for which the composite z-score is 0.719.
In the case of `CN(C)C(=O)[C@@]1(CCS(=O)(=O)c2ccccc2)N=C(c2ccc(OCCCO)cc2)O[C@H]1c1ccccc1N=[N+]=[N-]`, the composite z-score was -0.0024.
In the case of `CN1C(=O)[C@]2(CCC(=O)OC(C)(C)C)N=C(c3ccc(OCCCO)cc3)O[C@@H]2c2ccccc21`, the composite z-score is -0.0006.
Next, `C[N+](C)(C)CCCCCCNC(=O)[C@@H]1C[C@@H]2C(=O)N[C@@H](Cc3ccccc3)C(=O)N2[C@@H]1c1ccc(O)cc1`: -0.927.
Take `CCCC=C(CCC)[C@@H](NS(=O)(=O)c1ccc(Cl)cc1)c1ccccc1`: the composite z-score was found to be 0.781.
As for `CO[C@H]1O[C@H](CO)[C@@H](OC(=O)Nc2ccc(C(F)(F)F)cc2)[C@H](OC(=O)Nc2ccccc2-c2ccccc2)[C@@H]1OC(=O)Nc1ccccc1-c1ccccc1`, the composite z-score worked out at 0.383.
For `CC(C)[C@@H](C(=O)O)n1cc(-c2ccccc2)nn1` the value was 0.957.
Regarding `C=CCNC(=O)[C@@H]1[C@H]2C(=O)O[C@H](c3ccccc3)[C@H](c3ccccc3)N2[C@H](c2ccc(O)cc2)[C@@]12C(=O)Nc1ccc(C#CC3(O)CCCCCC3)cc12`, the composite z-score is -0.0571.
As for `O=C1N(CCS(=O)(=O)c2ccccc2)c2ccccc2[C@@H]2OC(c3ccc(OCCCO)cc3)=N[C@]12CCS(=O)(=O)c1ccccc1`, the composite z-score came to 0.176.

(Values after PubChem BioAssay.)
